DT40 TDP1 no CPT: qHTS for Inhibitors of human tyrosyl-DNA phosphodiesterase 1 (TDP1): qHTS in cells in absence of CPT | DT40 Tdp1-/- hTDP1 cells, no CPT, ATP luminescence, 48 h | Potency, µM (doses to about 46.2 µM), for the others: top-dose activity change, negative = growth inhibition, usual class: inhibitors | hit rate 15% among 420,000 | AID 686978, 2013; also: nearly all actives have a fitted effect of over 55% in size
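Luminescent ATP content (CellTiter-Glo) served as the growth readout. Knockout chicken DT40 cells expressing human TDP1 were exposed to compounds without camptothecin for a minimum 48 hr at 37 °C.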
VDR inhibitor: Inhibitors of the vitamin D receptor (VDR): qHTS; Vitamin D3 receptor (Homo sapiens), P11473; VDR-SRC2-3 peptide fluorescence polarization, 2 h; Potency, µM, without a hit: max response, negative = inhibition, most hits filed as inhibitors; hit rate 0.93% among 400,000; AID 504847, 2011
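Fluorescence polarization assay measuring small-molecule disruption of VDR binding to the coregulator peptide SRC2-3. Compounds were pin-transferred (23 nl) into the reagent mix and incubated 2 h at room temperature before reading.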
KAT2A inh: qHTS Assay for Inhibitors of GCN5L2; AID 504327, 2011; Histone acetyltransferase KAT2A (Homo sapiens), Q92830; hit rate 0.21% among 390,000; Potency, µM (highest dose often 58.9 µM), for inactives: top-dose activity change, negative = inhibition, most hits filed as inhibitors; GCN5L2 HAT assay, ThioGlo1 CoA-SH fluorescence
Target sequence (Q92830 whole entry, looked up): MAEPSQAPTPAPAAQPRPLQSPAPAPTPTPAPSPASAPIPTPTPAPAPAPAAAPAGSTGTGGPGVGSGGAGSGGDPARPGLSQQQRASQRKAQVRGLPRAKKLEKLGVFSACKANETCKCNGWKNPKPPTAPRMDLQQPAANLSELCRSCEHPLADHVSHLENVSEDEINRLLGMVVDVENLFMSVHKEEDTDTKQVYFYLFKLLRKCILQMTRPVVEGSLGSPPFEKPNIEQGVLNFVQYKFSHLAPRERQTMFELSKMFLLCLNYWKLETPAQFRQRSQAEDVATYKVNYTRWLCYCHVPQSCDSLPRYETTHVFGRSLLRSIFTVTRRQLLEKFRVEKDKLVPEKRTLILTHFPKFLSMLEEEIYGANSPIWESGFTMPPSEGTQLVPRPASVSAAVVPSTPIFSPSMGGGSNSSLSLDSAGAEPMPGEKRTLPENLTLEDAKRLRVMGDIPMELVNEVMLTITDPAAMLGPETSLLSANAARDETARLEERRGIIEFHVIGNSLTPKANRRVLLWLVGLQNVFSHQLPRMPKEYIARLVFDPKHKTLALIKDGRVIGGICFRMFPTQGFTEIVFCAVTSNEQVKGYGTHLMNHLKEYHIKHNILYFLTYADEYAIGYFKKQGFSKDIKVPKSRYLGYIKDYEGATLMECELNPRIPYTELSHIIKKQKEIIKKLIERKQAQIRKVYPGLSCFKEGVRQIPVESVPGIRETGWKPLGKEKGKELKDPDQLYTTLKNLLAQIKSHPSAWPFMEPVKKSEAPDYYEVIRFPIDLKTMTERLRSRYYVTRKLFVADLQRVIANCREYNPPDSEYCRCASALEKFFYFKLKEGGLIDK
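Preincubate 20nM GCN5L2 with compound 15 min, RT → add 50uM ThioGlo1 + 75uM H3(1-25) + 70uM acetyl-CoA → read fluorescence 0 and 20 min. Primary qHTS; fluorescent artifacts likely.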
TDP1 inh: qHTS Assay for Inhibitors of Tyrosyl-DNA Phosphodiesterase (TDP1); Tyrosyl-DNA phosphodiesterase 1 (Homo sapiens), Q9NUW8; recombinant TDP1, AlphaScreen DNA substrate cleavage; Potency, µM (titrated, usually from 130 µM), for the others: at the highest dose activity change, negative = inhibition, actives largely listed as inhibitors; hit rate 0.28% among 350,000; AID 485290, 2010; also: nearly all actives have a fitted effect of over 40% in size
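Compounds were preincubated with Tdp1 (1 nM final) for 15 min at room temperature before substrate (15 nM final) started a 5 min reaction; beads (10 ug/ml final) were then added for 10 min before AlphaScreen detection.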
DT40 TDP1 CPT: qHTS for Inhibitors of human tyrosyl-DNA phosphodiesterase 1 (TDP1): qHTS in cells in presence of CPT | chicken DT40 Tdp1-/-;hTDP1 cells + 20 nM CPT, ATP luminescence, 48 h | Potency, µM (doses to about 46.2 µM), for the others: top-dose activity change, negative = growth inhibition, hits mostly inhibitors | hit rate 12% among 420,000; also: nearly all actives have a fitted effect of over 55% in size
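Cell growth measured by CellTiter-Glo luminescence after a minimum 48 h, 37 C compound exposure with 20 nM CPT in Tdp1-knockout DT40 cells stably expressing hTDP1, seeded 400/well; qHTS titration format.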
PLK1 PBD inh: qHTS for Inhibitors of PLK1-PDB (polo-like kinase 1 - polo-box domain): Primary Screen. Plk1 PBD binding of FITC phosphopeptide, fluorescence polarization. Serine/threonine-protein kinase PLK1 (Homo sapiens), P53350. Potency, µM, inactives show max response, negative = inhibition, actives largely listed as inhibitors. hit rate 2.8% among 360,000. AID 720504, 2013; also: series mostly up to about 57 µM; nearly all actives have a fitted effect of over 65% in size
An asterisk follows results filed as active; [ ] = remark or other dose. Only some compounds are listed: those with a hit (about 18% of all), similar ones and a draw of the others. Calls follow the shape of the dose curve; as a rule, active = well fitted curve in the direction sought with a large enough effect; inconclusive = small, poorly fitted or top-dose-only effect, or another doubt; inactive = no such curve, though single readings can be large; an effect the other way counts as inactive or inconclusive. % is scaled to controls: 0 for no effect and ±100 for the full control effect; potency is read from the fitted curve at half-maximal effect.

`CCc1c(C)sc2c1CCN(Cc1cccc(OC)c1)C2c1ccccc1` (stereo unspecified) gave DT40 TDP1 no CPT 5.2µM*, VDR inhibitor 17%, KAT2A inh 20%, TDP1 inh 1% and DT40 TDP1 CPT 7.3µM*.
CCc1nc(SCC(=O)c2ccccc2)c2ccccc2n1 was read as DT40 TDP1 no CPT 13µM*, VDR inhibitor inconclusive, KAT2A inh -3%, TDP1 inh 8%, DT40 TDP1 CPT inconclusive and PLK1 PBD inh inconclusive.
For CCCCN(C)C(=O)c1nc2ccccn2c1CN1CCN(c2ncccn2)CC1 the results were DT40 TDP1 no CPT -6%, VDR inhibitor 18%, KAT2A inh 0%, DT40 TDP1 CPT -2% and PLK1 PBD inh -10%.
Screening CCCCC1=CC2=C(OC(C)=O)C(=O)C(C)(OC(=O)c3ccc(Cl)nc3)C(=O)C2=CO1 (stereo unspecified) returned VDR inhibitor inconclusive and TDP1 inh 4%.
COCCSc1nnc(NC(=O)C2CC(=O)N(C3CCCC3)C2)s1 (stereo unspecified) was read as DT40 TDP1 no CPT -1%, VDR inhibitor 9%, KAT2A inh -2%, TDP1 inh -2%, DT40 TDP1 CPT -1% and PLK1 PBD inh -2%.
`FC(F)(F)c1cccc(-c2ccc(/C=N/Nc3nncc(-c4ccccc4)n3)o2)c1` gave DT40 TDP1 no CPT 9.2µM*, VDR inhibitor 0%, KAT2A inh -1%, TDP1 inh 1%, DT40 TDP1 CPT inconclusive and PLK1 PBD inh 4%.
`O[C@@H]1CN(Cc2ccc(-n3cccn3)cc2)CC[C@H]1N1CCN(c2ccccc2F)CC1` gave DT40 TDP1 no CPT 3.7µM*, VDR inhibitor -6%, KAT2A inh -22%, DT40 TDP1 CPT 13µM* and PLK1 PBD inh -1%.
`O=C(CCCN1C(=O)/C(=C/c2cccs2)SC1=S)Nc1ccc(C(=O)O)cc1` gave DT40 TDP1 no CPT -20%, VDR inhibitor -1%, KAT2A inh -2%, TDP1 inh 1%, DT40 TDP1 CPT 4% and PLK1 PBD inh -2%.
Screening COC(=O)c1ccc(-n2nnc(-c3nsc(NC(=O)c4ccc(Cl)cc4)n3)c2C)cc1 returned DT40 TDP1 no CPT -4%, VDR inhibitor -4%, KAT2A inh -2%, TDP1 inh -1% and DT40 TDP1 CPT -18%.
Screening CCCCC1(C)OC(=O)C(=Cc2ccc(N(C)C)cc2)C(=O)O1 (stereo unspecified) returned DT40 TDP1 no CPT 0%, VDR inhibitor inconclusive, KAT2A inh inconclusive, TDP1 inh -2%, DT40 TDP1 CPT 0% and PLK1 PBD inh inconclusive.
For O=C1CC[C@@H](C(=O)O)N1 the results were DT40 TDP1 no CPT 12%, VDR inhibitor -2%, KAT2A inh -18%, TDP1 inh -4%, DT40 TDP1 CPT 21% and PLK1 PBD inh -5%.
For O=C(Cc1nc2ccccc2[nH]1)N1CCC(n2c(C3CCC3)nc3cccnc32)CC1 the results were DT40 TDP1 no CPT -17% and DT40 TDP1 CPT -7%.
Cc1cc(C)n(C2CC(=O)N(c3cccc(Cl)c3)C2=O)n1 (stereo unspecified) was read as DT40 TDP1 no CPT inconclusive, VDR inhibitor inconclusive, KAT2A inh -6%, TDP1 inh 6%, DT40 TDP1 CPT 15µM* and PLK1 PBD inh -8%.
CC[C@]12c3[nH]c4cc(-c5ccco5)ccc4c3CCN1C(=O)[C@@H](CC(=O)NCc1ccco1)C[C@@H]2C(=O)N1CCN(C(=O)c2ccco2)CC1 was read as DT40 TDP1 no CPT inconclusive, VDR inhibitor -20%, KAT2A inh -5%, TDP1 inh 4%[56.1 µM], DT40 TDP1 CPT inconclusive and PLK1 PBD inh -2%.
Screening CCc1ccc(CNC(=O)CC2C(=O)NCCN2Cc2ccccc2F)nc1 (stereo unspecified) returned DT40 TDP1 no CPT 5.2µM*, VDR inhibitor 6%, KAT2A inh -3%, TDP1 inh 5%, DT40 TDP1 CPT -18% and PLK1 PBD inh -10%.
O=C(O)CN1C(=O)/C(=C\c2cc(Br)ccc2OCc2ccc(Cl)cc2)SC1=S was read as DT40 TDP1 no CPT 6%, VDR inhibitor 40µM*, KAT2A inh -26%, DT40 TDP1 CPT 0% and PLK1 PBD inh 8.4µM*.
Screening CCOC(=O)C(C)On1c(-n2nc(C)cc2C)nc2ccccc2c1=O (stereo unspecified) returned DT40 TDP1 no CPT inconclusive, VDR inhibitor -8%, KAT2A inh inconclusive, DT40 TDP1 CPT inconclusive and PLK1 PBD inh -23%.
`Cc1cc2c(N=O)c(NO)ccc2[nH]1` gave DT40 TDP1 no CPT 6.5µM*, VDR inhibitor -5%, KAT2A inh -2%, TDP1 inh 7%, DT40 TDP1 CPT 7.3µM* and PLK1 PBD inh -20%.
`COc1cccc(CN(C)C(=O)c2cccc(S(=O)(=O)N3CCN(Cc4ccccc4)CC3)c2)c1OC` gave DT40 TDP1 no CPT 16µM*, VDR inhibitor 1%, KAT2A inh 3%, TDP1 inh 0%, DT40 TDP1 CPT 13µM* and PLK1 PBD inh -5%.
CC(=O)[C@]1(O)Cc2c(O)c3c(c(O)c2[C@@H](O[C@H]2C[C@H](N)[C@H](O)[C@H](C)O2)C1)C(=O)c1ccccc1C3=O was read as DT40 TDP1 no CPT 0.0073µM*, VDR inhibitor inconclusive, KAT2A inh inconclusive, TDP1 inh 10%[56.1 µM], DT40 TDP1 CPT 0.15µM* and PLK1 PBD inh 5.3µM*.
`O=C1Nc2ccccc2N=C(c2ccc3c(c2)OCO3)C1N(C(=O)c1ccnc2ccccc12)c1ccccc1` (stereo unspecified) gave DT40 TDP1 no CPT 18µM*, DT40 TDP1 CPT 21µM* and PLK1 PBD inh -1%.
For Oc1ccc(Nc2ncnc3ccccc23)cc1 the results were DT40 TDP1 no CPT inconclusive, VDR inhibitor -2%, KAT2A inh -17%, DT40 TDP1 CPT -25% and PLK1 PBD inh -11%.
CC(C)(C)OC(=O)N(Cc1ccccc1)Cc1ccccc1OCc1cccc(NC(=O)C2CCC2)c1 was read as DT40 TDP1 no CPT 16µM*, VDR inhibitor -6%, DT40 TDP1 CPT inconclusive and PLK1 PBD inh 1%.

Compound activity from PubChem BioAssay.
